# Results published in the supplement of paper PMC8728848.
# About 410 targets per protein were measured; listed, in parts, are those with the strongest signals and a random draw of the rest.
# B1: PX14367A-bth-493-35-493 (Bacteroides thetaiotaomicron) (protein)
# chain: VSSDQVAVAGNAERLFNGAWYNLFEYGTTYANIGYRALQCQDDMMASDVVSRPKYGFNSSYQFNDVAIPSDGRTSFAWYLIYKTIDNCNTAISIKGDSEELRQAQGQALALRAFCYLHLVQHYQFTYLKDKDAPCVPIYTEPTTSGTKPKGKSTVAQVYQQIFDDLNLAQDYLTNYVRKGDGQKFKPNTDVVNGLMARAYLLTGQWGEAAKAAEAARKGYSLMTTTAEYEGFNNISNKEWIWGSPQTLSQSDASYNFYYLDATYVGAYSSFMADPHLMDTFVKGDIRLPLFQWMREGYLGYKKFHMRSDDTADLVLMRSAEMYLIEAEAKVRDGVALDQAVAPLNTLRTARGVGNYDVTGKTKEQVIDEILMERRRELWGEGFGITDVLRNQKAVERMALSEDMQKTEVDCWQEGGSFAKRNPLGHWFLNFPDGKAFSANSSYYLYAIPEKEINANPNL
# What was measured:
# Assay in all cases: glycan array binding signal (z-score within array); higher = stronger binding
# Details in all cases: glycan notation: IUPAC condensed, linker removed
# [1] = target: Fuc(a1-2)Gal6S(b1-4)Glc6S
# Procedure, shortened: (§1)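 Negative Z-scores can be read as non-binding. The Z-score is calculated within each array and then averaged across arrays of one protein sequence at different concentrations or buffers and across linkers. Arrays, 3228 in all, were curated from the Consortium for Functional Glycomics database and kept only where the protein sequence was available.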
# [2] = target: Fuc(a1-2)[Gal(a1-3)]Gal(b1-3)GlcNAc(b1-3)GalNAc
# Procedure, shortened: as §1
# [3] = target: Fuc(a1-2)[Gal(a1-4)]Gal(b1-4)GlcNAc
# Procedure, shortened: as §1
# [4] = target: Fuc(a1-2)[GalNAc(a1-3)]Gal(b1-3)GalNAc(b1-3)Gal(a1-4)Gal(b1-4)Glc
# Procedure, shortened: as §1
# [5] = target: Fuc(a1-2)[GalNAc(a1-3)]Gal(b1-3)GlcNAc(b1-2)Man(a1-3)[Fuc(a1-2)[GalNAc(a1-3)]Gal(b1-3)GlcNAc(b1-2)Man(a1-6)]Man(b1-4)GlcNAc(b1-4)GlcNAc
# Procedure, shortened: as §1
# [6] = target: Fuc(a1-2)[GalNAc(a1-3)]Gal(b1-4)[Fuc(a1-3)]GlcNAc
# Procedure, shortened: as §1
# [7] = target: Fuc(a1-3)[Gal(b1-4)]GlcNAc(b1-2)Man(a1-3)[Fuc(a1-3)[Gal(b1-4)]GlcNAc(b1-2)Man(a1-6)]Man(b1-4)GlcNAc(b1-4)[Fuc(a1-6)]GlcNAc
# Procedure, shortened: as §1
# [8] = target: Fuc(a1-3)[Gal(b1-4)]GlcNAc(b1-3)Gal(b1-4)[Fuc(a1-3)]GlcNAc
# Procedure, shortened: as §1
# [9] = target: Gal(a1-2)Gal
# Procedure, shortened: as §1
# [10] = target: Gal(a1-3)Gal(b1-4)GlcNAc(b1-2)Man(a1-3)[Gal(a1-3)Gal(b1-4)GlcNAc(b1-2)Man(a1-6)]Man(b1-4)GlcNAc(b1-4)GlcNAc
# Procedure, shortened: as §1
# [11] = target: Gal(b1-3)GlcNAc(b1-2)Man(a1-3)[GlcNAc(b1-4)][Gal(b1-3)GlcNAc(b1-2)Man(a1-6)]Man(b1-4)GlcNAc(b1-4)GlcNAc
# Procedure, shortened: as §1
# [12] = target: Gal(b1-3)GlcNAc(b1-3)Gal(b1-3)GlcNAc
# Procedure, shortened: as §1
# [13] = target: Gal(b1-3)[Fuc(a1-4)]GlcNAc
# Procedure, shortened: as §1
# [14] = target: Gal(b1-3)[Fuc(a1-4)]GlcNAc(b1-3)Gal(b1-3)[Fuc(a1-4)]GlcNAc
# Procedure, shortened: as §1
# [15] = target: Gal(b1-3)[GlcNAc(b1-6)]GalNAc
# Procedure, shortened: as §1
# [16] = target: Gal(b1-4)GlcNAc(b1-2)Man(a1-3)[Gal(b1-4)GlcNAc(b1-2)Man(a1-6)]Man(b1-4)GlcNAc(b1-4)GlcNAc
# Procedure, shortened: as §1
# [17] = target: Gal(b1-4)GlcNAc(b1-2)Man(a1-3)[Gal(b1-4)GlcNAc(b1-2)Man(a1-6)][GlcNAc(b1-4)]Man(b1-4)GlcNAc(b1-4)[Fuc(a1-6)]GlcNAc
# Procedure, shortened: as §1
# [18] = target: Gal(b1-4)GlcNAc(b1-2)Man(a1-3)[Man(a1-6)]Man(b1-4)GlcNAc(b1-4)GlcNAc
# Procedure, shortened: as §1
# [19] = target: Gal(b1-4)GlcNAc(b1-2)Man(a1-6)[GlcNAc(b1-2)Man(a1-3)]Man(b1-4)GlcNAc(b1-4)GlcNAc
# Procedure, shortened: as §1
# [20] = target: Gal(b1-4)GlcNAc(b1-2)[Gal(b1-4)GlcNAc(b1-4)]Man(a1-3)[Gal(b1-4)GlcNAc(b1-2)[Gal(b1-4)GlcNAc(b1-6)]Man(a1-6)]Man(b1-4)GlcNAc(b1-4)GlcNAc
# Procedure, shortened: as §1
# [21] = target: Gal(b1-4)GlcNAc(b1-2)[Gal(b1-4)GlcNAc(b1-6)]Man(a1-6)[Gal(b1-4)GlcNAc(b1-2)Man(a1-3)]Man(b1-4)GlcNAc(b1-4)[Fuc(a1-6)]GlcNAc
# Procedure, shortened: as §1
# [22] = target: Gal(b1-4)GlcNAc(b1-3)Gal(b1-4)GlcNAc
# Procedure, shortened: as §1
# [23] = target: Gal(b1-4)GlcNAc(b1-3)Gal(b1-4)GlcNAc(b1-2)Man(a1-3)[Gal(b1-4)GlcNAc(b1-3)Gal(b1-4)GlcNAc(b1-2)Man(a1-6)]Man(b1-4)GlcNAc(b1-4)GlcNAc
# Procedure, shortened: as §1
# [24] = target: Gal(b1-4)GlcNAc(b1-3)Gal(b1-4)GlcNAc(b1-2)Man(a1-3)[Gal(b1-4)GlcNAc(b1-3)Gal(b1-4)GlcNAc(b1-2)Man(a1-6)]Man(b1-4)GlcNAc(b1-4)[Fuc(a1-6)]GlcNAc
# Procedure, shortened: as §1
# [25] = target: Gal(b1-4)GlcNAc(b1-3)Gal(b1-4)GlcNAc(b1-3)Gal(b1-4)GlcNAc(b1-2)Man(a1-3)[Gal(b1-4)GlcNAc(b1-3)Gal(b1-4)GlcNAc(b1-3)Gal(b1-4)GlcNAc(b1-2)Man(a1-6)]Man(b1-4)GlcNAc(b1-4)GlcNAc
# Procedure, shortened: as §1
# [26] = target: Gal(b1-4)GlcNAc(b1-3)Gal(b1-4)GlcNAc(b1-3)Gal(b1-4)GlcNAc(b1-2)Man(a1-3)[Gal(b1-4)GlcNAc(b1-3)Gal(b1-4)GlcNAc(b1-3)Gal(b1-4)GlcNAc(b1-2)Man(a1-6)]Man(b1-4)GlcNAc(b1-4)[Fuc(a1-6)]GlcNAc
# Procedure, shortened: as §1
# [27] = target: Gal(b1-4)GlcNAc(b1-3)Gal(b1-4)GlcNAc(b1-3)Gal(b1-4)GlcNAc(b1-3)Gal(b1-4)GlcNAc(b1-2)Man(a1-3)[Gal(b1-4)GlcNAc(b1-3)Gal(b1-4)GlcNAc(b1-3)Gal(b1-4)GlcNAc(b1-3)Gal(b1-4)GlcNAc(b1-2)Man(a1-6)]Man(b1-4)GlcNAc(b1-4)GlcNAc
# Procedure, shortened: as §1
binder,measurement,setting,value
B1,glycan array binding signal (z-score),[1],-0.358
same,glycan array binding signal (z-score),[2],-0.51
same,glycan array binding signal (z-score),[3],-0.256
same,glycan array binding signal (z-score),[4],-0.668
same,glycan array binding signal (z-score),[5],0.408
same,glycan array binding signal (z-score),[6],-0.482
same,glycan array binding signal (z-score),[7],-0.25
same,glycan array binding signal (z-score),[8],-0.421
same,glycan array binding signal (z-score),[9],-0.084
same,glycan array binding signal (z-score),[10],3.93
same,glycan array binding signal (z-score),[11],1.39
same,glycan array binding signal (z-score),[12],-0.152
same,glycan array binding signal (z-score),[13],-0.11
same,glycan array binding signal (z-score),[14],-0.392
same,glycan array binding signal (z-score),[15],-0.406
same,glycan array binding signal (z-score),[16],1.44
same,glycan array binding signal (z-score),[17],-0.354
same,glycan array binding signal (z-score),[18],3.6
same,glycan array binding signal (z-score),[19],-0.174
same,glycan array binding signal (z-score),[20],-0.334
same,glycan array binding signal (z-score),[21],-0.167
same,glycan array binding signal (z-score),[22],-0.81
same,glycan array binding signal (z-score),[23],3.94
same,glycan array binding signal (z-score),[24],7.69
same,glycan array binding signal (z-score),[25],2.81
same,glycan array binding signal (z-score),[26],2.6
same,glycan array binding signal (z-score),[27],1.4
